Consider 14 molecules from publication PMC12136788.

In all, about 5,800 sequences were measured (“enrichment r”: median about 0.68, highest 2% from about 11 on). Not all results are given here.

B1: chr11:61866962:61867357:+|3pUTR|ENSG00000134824|msi1|FALSE|unique (ssRNA)
RNA: GGGAGUUCUACAGUCCGACGAUCAGAUUCAGGGGAAGGGCAGGCACCAACAACUCAGAAUGGGGGCUUUCGGGGAGGGCGCCUAGUCCCCCCAGCUCUAAGCAGCCAGGAGGGACCUGCAUCUAAGCAUCUGGGUUGCCAUGGCAACAGAGGAUUGAGCAUCA
B2: chr2:32508095:32508220:+|CDS|ENSG00000115760|unk|total|mutant (ssRNA)
RNA: GGGAGUUCUACAGUCCGACGAUCAGCCGAAGCCGCUUCUGCUGUCUGCCUCCGACUACAUCGUCCACGGGAUGCCAGCACAUCCGGCCUUUCACAAAUUAAAUUAUUGGGGCUCACUGCUUUUGGUACCACCUCUUCUGCAACCAACAGAGGAUUGAGCAUCA
B3: chr14:92797766:92797867:+|CDS|ENSG00000066455|msi1|total|mutant (ssRNA)
RNA: GGGAGUUCUACAGUCCGACGAUCCAUUUUGUGCGAAGAAAAAAGUCAGAACCUGAUGAUGAGCUGCUGUUUGAUUUUCUUAACCGUUCACAGAAGGAGCCUACCGGGAGGGUGGAAAUCAGAAAGGAAAAAGGCAAGACACCUCAACAGAGGAUUGAGCAUCA
B4: chr18:70325936:70326038:+|CDS|ENSG00000170677|unk|total|mutant (ssRNA)
RNA: GGGAGUUCUACAGUCCGACGAUCAGCUUUCGCUCCCAUGGUAAAACACUUCACACCCGAAUUGAGCACUCAAAUGGCCGGUUCCGCUUUUAUGAACAGCCAGAUGUGGAAGGACAUACGUCCACCGUUGAUCUAAUUGAGCAUCAACAGAGGAUUGAGCAUCA
B5: chr11:43405833:43405939:+|CDS|ENSG00000052841|unk|FALSE|unique (ssRNA)
RNA: GGGAGUUCUACAGUCCGACGAUCGGCCCAAACCCCUGACUGUUCCAUAACUGACUUCAGAAAAAGCCACACUCUGUCCUACUUAGUCAAAGAAUUAGAGGUUCGCAUGGAUCUGAAAGCCAAAAUGCCAGAUGACCAUGCACGCAACAGAGGAUUGAGCAUCA
B6: chr6:1612588:1612689:+|3pUTR|ENSG00000054598|msi1|total|mutant (ssRNA)
RNA: GGGAGUUCUACAGUCCGACGAUCUUUAUUCAUGGACUUGUUUUAAAAUGUAAAUUGCAACACCGUAAUUUAUUUUUAAUUUGCCGUUGGAUGUCGUGGACCAAACGCCAGAAAGUGUUCCCAAAACCUGACGUUAAAUUGCCUCAACAGAGGAUUGAGCAUCA
B7: chr2:111862450:111862553:-|CDS|ENSG00000153107|unk|FALSE|unique (ssRNA)
RNA: GGGAGUUCUACAGUCCGACGAUCUCUUUUUCAGGGGUGCAAAGGUUCAACAUUUCAAGCCAUAAUCAGUCUCCAAAGAGACAUAGUAUUUCUCAUUCUCCAAAUAGUAAUUCUAAUGGCUCCUUUCUUGCACCAGAAACGGAGCAACAGAGGAUUGAGCAUCA
B8: chr7:83961326:83961382:-|CDS_3pUTR|ENSG00000075213|msi1_unk|FALSE|overlapping (ssRNA)
RNA: GGGAGUUCUACAGUCCGACGAUCAAACAGGAGGACCCACGAAUUUGAGAGGGCACCCAGGAGUGUCUGAGCUGCAUUACCUCUAGAAACCUCAAACAAGUAGAAACUUGCCUAGACAAUAACUGGAAAAACAAAUGCAAUAUACAACAGAGGAUUGAGCAUCA
B9: ENSG00000124766:be:win_3951|3pUTR|ENSG00000124766|bound_else_gene|NA|bound_elsewhere_windowed (ssRNA)
RNA: GGGAGUUCUACAGUCCGACGAUCGUUUGGGGGAAAAAAAAGAAAAAAUCAUGCCAGCUAAUCAUGUCAAGUUCACUGCCUGUCAGAUUGUUGAUAUAUACCUUCUGUAAAUAACUUUUUUUGAGAAGGAAAUAAAAUCAGCUGCAACAGAGGAUUGAGCAUCA
B10: chr17:29262523:29262623:-|3pUTR|ENSG00000108256|msi1_unk|FALSE|overlapping (ssRNA)
RNA: GGGAGUUCUACAGUCCGACGAUCACUUUGACUGAUAUUGUAAUUUUCAAAUGUAUAAUAUGUUUACAGAUGUGCCCUGCAUUUAGUCUGCCUUGUUCCUAUUUUGAUUUUUGUUGAGUCUCCUGCCUGCUUGCCAAAAGCUAGCAACAGAGGAUUGAGCAUCA
B11: chrX:149581652:149582231:-|three_prime_utr|ENSG00000267978|control|control|control (ssRNA)
RNA: GGGAGUUCUACAGUCCGACGAUCCAAAUGUUCUUUUAAUGGUCAGUUUAAUGAACUUCACCAUCGAAGUUAAUGAAUGACAGUAGUCACACAUAUUGCUGUUUAUGUUAUUUAGGAGUAAGAUUCUUGCUUUUGAGUCACAUGCAACAGAGGAUUGAGCAUCA
B12: chr15:48879495:48879609:+|3pUTR|ENSG00000255302|msi1|total|mutant (ssRNA)
RNA: GGGAGUUCUACAGUCCGACGAUCGACACUAAAUGUGUGUGAAUGUACAAAGAAAACAAACCAUUGCUUAUGCUGUUAUAUACCCGAGAAAUUUUGUUUUGCUUGCUGUUUUAACUUGACAGAUGAAGGACUUCCGUUGAACUUCAACAGAGGAUUGAGCAUCA
B13: chr16:87831719:87831834:-|3pUTR|ENSG00000103257|msi1_unk|FALSE|overlapping (ssRNA)
RNA: GGGAGUUCUACAGUCCGACGAUCCCUGCGUUUGGAGGCCCCUGGGCUCUCACCCAGUCCCCACCCGCCUGCAGAGAGGGAACUAGGGCACCCCUUGUUUCUGUUGUUCCCGUGAAUUUUUUUCGCUAUGGGAGGCAGCCGAGGCAACAGAGGAUUGAGCAUCA
B14: chr8:93925380:93925481:+|3pUTR|ENSG00000164951|msi1|total|mutant (ssRNA)
RNA: GGGAGUUCUACAGUCCGACGAUCAUUUAUUUCUAAAUGUUUUGACUGGGCAUUUUUCUUUUAAUGAAAUAUGUGGACUGCUCCCGCAAACCCUAUUUUCAGCUACUAUUUGAAUAUUCUUGAACACCACCACUGAAGAGUUUCCAACAGAGGAUUGAGCAUCA

The target of the assay is T1, UNK ZnF1-6 (called full-length) (human, UniProt Q9C0B0 30-357).
T1 sequence: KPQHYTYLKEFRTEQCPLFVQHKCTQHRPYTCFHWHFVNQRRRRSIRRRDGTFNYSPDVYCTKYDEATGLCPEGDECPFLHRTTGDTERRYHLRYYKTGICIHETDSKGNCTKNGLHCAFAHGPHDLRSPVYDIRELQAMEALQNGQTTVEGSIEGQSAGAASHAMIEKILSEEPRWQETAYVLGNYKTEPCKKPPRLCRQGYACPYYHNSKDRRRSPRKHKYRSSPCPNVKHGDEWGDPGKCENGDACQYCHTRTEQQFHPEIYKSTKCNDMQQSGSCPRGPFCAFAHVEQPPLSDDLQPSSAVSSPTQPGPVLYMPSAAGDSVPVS
In words: nsRBNS (natural sequence RNA bind-n-seq); RBNS binding buffer (assumed for nsRBNS): 25 mM Tris pH 7.5, 150 mM KCl, 3 mM MgCl2, 0.01% Triton X-100, 500 ug/ml BSA, 20 U/ml SUPERase-In, 4 C; UNK is unkempt and MSI1 is Musashi-1; names of the RNAs are library labels; protein concentration not given here; high values mean tight binding.
B1 showed a binding signal of 0.948 enrichment R. Next, B2: 0.577 enrichment R; B3: 0.771 enrichment R.

In turn, B4 had a binding signal of 0.461 enrichment R.

In turn, B5 had a binding signal of 1.07 enrichment R.

The molecule B6 displayed a binding signal of 0.325 enrichment R. Next, B7: 1.49 enrichment R. Next, B8: 0.962 enrichment R; B9: 0.788 enrichment R. Take B10: the binding signal came to 0.807 enrichment R.

The molecule B11 registered a binding signal of 0.441 enrichment R. The molecule B12 yielded a binding signal of 0.453 enrichment R.

In the case of B13, the binding signal is 0.701 enrichment R. Consider B14, for which the binding signal stood at 0.657 enrichment R.
